# sPLA2-III inh: human group III sPLA2 inhibitors, primary screen, biochemical, QFRET, BODIPY PC-A2 liposome substrate; QFRET BODIPY PC-A2 liposome hydrolysis, fluorescence; inhibition, % at 12.2 µM; 370,000 compounds, 0.56% hits;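 active = inhibition above mean plus 3 SD of compounds lying within the high and low control bounds, cut at about 19% in these data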;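 note: 0% = median of test compound wells and 100% = no enzyme DMSO wells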
# ADAM10 inh: human ADAM10 inhibitors, primary screen, biochemical, QFRET, HTS | Disintegrin and metalloproteinase domain-containing protein 10 (Homo sapiens), O14672 | recombinant ADAM10, EDANS/DABCYL FRET peptide cleavage, 3 h | inhibition, % at 7 µM | 370,000 compounds, 0.62% hits | AID 720582, 2013;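 active = inhibition above a per-campaign cutoff equal to the mean of compounds falling between control-based bounds plus 3 SD, cut at about 20% in these data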;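 note: 0% = DMSO wells while the 100% control is not disclosed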
# PLC-beta3 inh: human PLC-beta3 inhibitors, primary screen, biochemical, fluorescence. inhibition, % at 12.2 µM. 1-phosphatidylinositol 4,5-bisphosphate phosphodiesterase beta-3 (Homo sapiens), Q01970. Purified PLC-beta3, fluorogenic substrate. 370,000 compounds, 0.18% hits. AID 720704, 2013; in the data active = inhibition above about 11%;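 note: 0% = median of compound wells on plate and 100% = full blocker control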
# ADAM17 inh: ADAM17 inhibitors, primary screen, biochemical, QFRET | Disintegrin and metalloproteinase domain-containing protein 17 (Homo sapiens), P78536 | recombinant ADAM17, EDANS/DABCYL FRET peptide cleavage | inhibition, % at 6.95 µM | 370,000 compounds, 0.83% hits | AID 720648, 2013;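 active = inhibition above the mean of compounds lying between control limits plus 3 SD, set per campaign, cut at about 8.5% in these data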;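 note: 0% = DMSO-only wells as the low control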
# PLCg1 inh: PLC-gamma1 enzyme inhibitors, primary screen, biochemical, fluorescence, purified enzyme | 1-phosphatidylinositol 4,5-bisphosphate phosphodiesterase gamma-1 (Homo sapiens), P19174 | fluorogenic substrate | inhibition, % at 12.2 µM | 370,000 compounds, 0.84% hits; in the data active = inhibition above about 9.5%
# proKLK7 act: proKLK7 zymogen activators, primary screen, biochemical, fluorescence intensity; purified proKLK7, EDANS-DABCYL substrate fluorescence; 100% is mature enzyme control, 0% vehicle; activation, % at 7 µM; 370,000 compounds, 0.9% hits; AID 652039, 2013;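 active = activation above the mean of all tested compounds plus 3 SD, computed per campaign excluding outliers beyond control limits, cut at about 13% in these data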
# KLK7 act conf: proKLK7 zymogen activators, confirmation, biochemical, fluorescence intensity, triplicate; shares compounds with proKLK7 act; purified proKLK7, EDANS-DABCYL substrate fluorescence; scaled: vehicle 0, mature enzyme 100; activation, % at 7 µM; 3,200 compounds, 68% hits;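 active = activation, as change over the incubation, above the mean of all tested compounds plus 3 SD, cut at about 13% in these data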
# EDANS interfere: EDANS-DABCYL substrate optical interference, artefact control for kallikrein-7 zymogen activator project, biochemical, fluorescence intensity, high throughput | 3,200 compounds, 80% hits | shares compounds with proKLK7 act | AID 686952, 2013 | activation, % at 7 µM | no enzyme, 4 h; solvent 0%, active enzyme control 100%;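 active = activation above the all-compound mean plus 3 SD, ignoring values outside control-based bounds, cut at about 4.8% in these data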;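 note: value is the 4 h activation minus the activation read at time zero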
# Numbers without * were called inactive; i = inactive; x = no result given. Most compounds without a hit are left out; they make up all but 3.4% or so of the library.
SMILES,sPLA2-III inh,ADAM10 inh,PLC-beta3 inh,ADAM17 inh,PLCg1 inh,proKLK7 act,KLK7 act conf,EDANS interfere
CCCCn1c(SCC(=O)c2ccc(OC)cc2OC)nc2cc(S(N)(=O)=O)ccc21,-19,15,-2,0,1,0,x,x
CCN(CC)C(=O)[C@H]1C[C@H](CC(=O)NCCc2ccccn2)C(=O)N2CCc3c([nH]c4ccc(Cl)cc34)[C@]12C,4,-15,0,-6,2,0,x,x
O=c1c(-c2ccc(Cl)cc2)coc2c(CN3CCOCC3)c(O)ccc12,-5,-258,-279,-70,-197,19*,21*,23*
N/C(=N\OC(=O)COc1ccc([N+](=O)[O-])cc1)c1ccncc1,6,-3,0,-3,1,-1,x,x
CC(Oc1ccc(F)cc1F)C(=O)NNC(=S)NCC1CCCO1 (stereo not drawn),14,2,-4,1,-3,1,x,x
Cc1cccc(NC(=S)N/N=C2/CCCCc3ccccc32)c1,16,-1,-4,1,-2,0,x,x
O=C(CN1c2cccc3cccc(c23)S1(=O)=O)N1CCCCC1,5,-295,-392,-80,-275,15*,12,13*
CC(=O)c1ccc(-c2ccc(C(=O)NC3CC(C)(C)NC(C)(C)C3)o2)cc1,15,i,-383,i,-387,34*,18*,24*
COc1ccccc1-c1c(C)oc2c(CN3CCCC(C)C3)c(O)ccc2c1=O (stereo not drawn),-1,i,i,i,i,45*,72*,69*
CN(C)S(=O)(=O)c1ccc(C(=O)Nc2nc(-c3cccs3)cs2)cc1,-6,-128,-7,-9,-4,47*,27*,129*
COc1ccc(S(=O)(=O)n2cccc2)c(OC)c1,-8,2,0,-1,-2,0,x,x
O=C(NC1(O)C(=O)c2ccccc2C1=O)c1ccccc1,-3,7,5,-1,8,1,x,x
COCCn1c(-c2cccs2)nc2nc3ccccc3nc21,8,i,i,i,i,38*,68*,73*
CC(C)(C)OC(=O)N1CCC(CNC(=O)c2ccccc2)CC1,-1,4,-2,-3,-1,0,x,x
COc1cc2sc(-c3ccc(S(C)(=O)=O)cc3)c(C(=O)NCCCCO)c2cc1OC,-3,i,i,-320,i,31*,22*,32*
CCCn1c(N)c(N(CCOC)C(=O)c2ccccc2F)c(=O)[nH]c1=O,3,1,0,2,3,0,x,x
COc1ccc(-c2nnc(SCC(=O)Nc3ccc(Cl)cc3)n2C)cc1,3,3,0,6,1,0,x,x
COc1ccc(NC(=O)c2cc(-c3ccco3)nc3ccccc23)cc1,-1,-27,-93,-12,-50,15*,14*,20*
CCN1C(=O)C(CC(=O)Nc2cccc(C(C)=O)c2)S/C1=N\c1ccccn1 (stereo not drawn),-12,4,5,3,0,-1,x,x
COc1ccc(N2COC3c4cccc5cccc(c45)C32)cc1 (stereo not drawn),0,-7,-19,-6,-15,1,x,x
Cc1c(O)ccc2c(CC(=O)N[C@@H](Cc3ccc(O)cc3)C(=O)O)cc(=O)oc12,-3,i,i,i,i,39*,65*,68*

# Screening data deposited in PubChem BioAssay by The Scripps Research Institute Molecular Screening Center.
